Data on 4 molecules can be found in PubChem BioAssay (NCATS).

Several values for one entry are separate records, joined by “and”; a condition that tells them apart may be missing. Equal values may be shown once. Inconclusive results are not listed. Activity calls are given as the source filed them. Unless noted, the call rests on the fitted dose curve; in most records, active means well fitted curve in the direction sought with a large enough effect; inconclusive means small, poorly fitted or top-dose-only effect, or another doubt; inactive means no such curve, though single readings can be large; an effect the other way counts as inactive or inconclusive.

A short description of assay [1]: Cell Viability - LYMP2-006 (AID 978). Further: on the % scale 0 is the no-effect control and ±100 the full control effect; nearly all actives have a fitted effect of over 60% in size. The method, boiled down:
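Human lymphoblastoid cells, 2500 per well, were preincubated 5 hr at 37 C, then exposed to compounds for 24 hr at 37 C in complete medium. Viability was read as intracellular ATP by CellTiter-Glo luminescence; AC50 from Hill-equation fits of qHTS concentration-response data.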

Assay [2] is described as follows: Cell Viability - LYMP2-007 (AID 979).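 Further: cells exposed to compound for 24 h before reading; 0% = DMSO only and the negative end = 92 µM tetraoctylammonium bromide; nearly all actives have a fitted effect of over 60% in size.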 The procedure, abridged:
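Human lymphoblastoid LYMP2-007 cells (2500/well) preincubated 5 h at 37 C, then treated 24 h at 37 C in complete medium. Viability by CellTiter-Glo ATP luminescence after 30 min at room temperature; AC50 from Hill fits.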

Assay [3] in a line: Cell Viability - LYMP2-008 (AID 980). Further: on the % scale 0 is the no-effect control and ±100 the full control effect; nearly all actives have a fitted effect of over 60% in size. The procedure, abridged:
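LYMP2-008 lymphoblastoid cells (2500/well) plated 5 h, then treated 24 h at 37 C in complete medium. Viability read as intracellular ATP by CellTiter-Glo luminescence after 30 min at room temperature; AC50 from Hill fits.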

A short description of assay [4]: Cell Viability - LYMP2-012 (AID 982).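 Further: cellular ATP by luciferase luminescence where a drop means cytotoxicity; cells exposed to compound for one day before reading; 0% = DMSO only and full loss = 92 µM tetraoctylammonium bromide; nearly all actives have a fitted effect of over 55% in size.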
A short description of assay [5]: Cell Viability - LYMP2-014 (AID 983).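 Further: plate controls were DMSO only for no effect and 92 µM tetraoctylammonium bromide for full effect; nearly all actives have a fitted effect of over 50% in size.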 The method, boiled down: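 LYMP2-014 human lymphoblastoid cells, 2500/well, treated 24 h at 37 C in complete medium; viability by CellTiter-Glo ATP luminescence after 30 min at room temperature. AC50 from Hill fits of qHTS concentration-response; tetraoctylammonium bromide positive control.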
Assay [6] can be described thus: Cell Viability - LYMP2-016 (AID 984). Further: on the % scale 0 is the no-effect control and ±100 the full control effect; nearly all actives have a fitted effect of over 55% in size. The method, boiled down: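 Human lymphoblastoid cells (LYMP2-016), 2500/well in complete medium, preincubated 5 hr at 37 C, then compound-treated 24 hr at 37 C. Intracellular ATP read by CellTiter-Glo luminescence after 30 min at room temperature; AC50 from Hill-equation concentration-response fits.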
Assay [7] can be described thus: Cell Viability - LYMP2-018 (AID 985).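 Further: compound exposure lasted 24 hr at 37 °C; plate controls were DMSO only for no effect and tetraoctylammonium bromide at 92 µM for full effect; nearly all actives have a fitted effect of over 50% in size.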 The method, boiled down: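 Human lymphoblastoid LYMP2-018 cells, 2500/well, settled 5 hr at 37 C then exposed to compound 24 hr at 37 C; intracellular ATP measured by CellTiter-Glo luminescence. AC50 from Hill-equation concentration-response fits.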
Assay [8] in a line: Cell Viability - LYMP2-020 (AID 986).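 Further: plate controls were DMSO only for no effect and tetraoctylammonium bromide at 92 µM for full effect; nearly all actives have a fitted effect of over 55% in size.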 The method, boiled down: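 Human lymphoblastoid LYMP2-020 cells (2500/well) preincubated 5 h at 37 C, then treated 24 h at 37 C. Viability measured as intracellular ATP by CellTiter-Glo luminescence after 30 min at room temperature; AC50 from Hill fits.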
Assay [9] in a line: Cell Viability - LYMP2-022 (AID 987).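 Further: 0% = DMSO alone and full effect = tetraoctylammonium bromide at 92 µM; nearly all actives have a fitted effect of over 55% in size.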 The method, boiled down:
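LYMP2-022 lymphoblastoid cells (2500/well, complete medium) were treated with compounds for 24 hours at 37 C; intracellular ATP was then read by CellTiter-Glo luminescence after 30 min at room temperature. AC50 values were derived from Hill-equation fits.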

The nature of assay [10]: Cell Viability - LYMP2-024 (AID 988).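 Further: plate controls were DMSO only for no effect and 92 µM tetraoctylammonium bromide for full effect; nearly all actives have a fitted effect of over 60% in size.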 The procedure, abridged:
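Human lymphoblastoid LYMP2-024 cells (2500/well) rested 5 hr, then treated with compound for 24 hr at 37 C in complete medium. Viability was measured as intracellular ATP by CellTiter-Glo luminescence. AC50 values came from Hill-equation fits.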

The nature of assay [11]: Cell Viability - LYMP2-026 (AID 989). Further: on the % scale 0 is the no-effect control and ±100 the full control effect; nearly all actives have a fitted effect of over 50% in size. The procedure, abridged:
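Human lymphoblastoid LYMP2-026 cells, 2500/well, exposed to compound 24 h at 37 C in complete medium. Viability as intracellular ATP by CellTiter-Glo luminescence; AC50 from Hill fits of qHTS concentration-response.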

The target of assay [12] is Alpha-galactosidase A (Homo sapiens) (UniProt P06280). The assay can be described thus: Counterscreen for Glucocerebrosidase Inhibitors: qHTS Assay for Human alpha-Galactosidase at pH 4.5 (AID 992). Further: 0% is about no effect. The method, boiled down: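 Read-out is 4-methylumbelliferone fluorescence (365 nm excitation, 440 nm emission) after a pH 10 NaOH/glycine stop. Reactions held 2 nM enzyme and 80 uM substrate at pH 4.5 for 20 min at room temperature.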

Assay [13] can be described thus: Cell Viability - LYMP1-002 - Assay at 24 hr (AID 993). Further: on the % scale 0 is the no-effect control and ±100 the full control effect. The method, boiled down: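 Human lymphoblastoid LYMP1-002 cells (2500/well) treated 24 h at 37 °C; viability as intracellular ATP by CellTiter-Glo luminescence. Tetraoctylammonium bromide as positive control; AC50 from Hill-equation fits of qHTS concentration-response.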
Assay [14] is described as follows: Cell Viability - LYMP1-002 - Assay at 40 hr (AID 994). The procedure, abridged:
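LYMP1-002 human lymphoblastoid cells (2500/well, complete medium) were treated with compounds for 40 hr at 37 C. Intracellular ATP was measured by CellTiter-Glo luminescence, and AC50 values came from Hill-equation fits of concentration-response data; tetraoctylammonium bromide was the positive control.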

Assay [15] in a line: qHTS Assay for Lipid Storage Modulators (AID 1519; calls by dose curve; on activity change, negative = inhibition: on the % scale 0 is the no-effect control and ±100 the full control effect). The note with it: Drosophila S3 cells, BODIPY lipid droplet/cell ratio, laser cytometry, cells loaded with oleic acid. The procedure, abridged:
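Cells seeded at 5,000 per well were treated with compounds over a concentration series and loaded with oleic acid (400 uM, as added). Lipid droplet fluorescence (488 nm excitation, 500-530 nm channel) was read by laser-scanning cytometry and normalized to 20 uM Triacsin C.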

The nature of assay [16]: Counterscreen for APE1 Inhibitors: Fluorescent Dye Displacement Validation Assay (AID 1707).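 Further: plate controls were ThO with dsDNA and no compound for no effect and ThO without dsDNA for full effect.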 The procedure, abridged: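 ThO 250 nM + dsDNA 50 nM (THF abasic site, 5'-TAMRA), Tris-HCl pH7.5/50mM NaCl/2 mM MgCl2/0.01% Tween-20; compounds pin-transferred; ex 480/em 540 nm endpoint. Neutral = no compound; no-DNA ThO wells = negative control.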
Assay [17] concerns the target Endonuclease 4 (Escherichia coli (strain K12)) (UniProt P0A6C1). Description: Counterscreen for APE1 Inhibitors: qHTS Validation Assay for Inhibitors of Endonuclease IV (AID 1708). Further: on the % scale 0 is the no-effect control and ±100 the full control effect. The method, boiled down:
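qHTS concentration-response format; LOPAC1280 tested under APE1-screen conditions. 2 nM enzyme, 15 min compound preincubation at RT, then 50 nM TAMRA/BHQ-2 abasic substrate; kinetic fluorescence read, three reads at 60 s intervals.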

Assay [18] deals with alpha-glucosidase (Oryza sativa, rice) (UniProt Q653V4). The assay can be described thus: Counterscreen for Glucocerebrosidase Inhibitors: qHTS Assay for Rice alpha-Glucosidase at pH 5.0 (AID 997).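 Further: 0% = full activity with enzyme and -100% = basal without enzyme.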 The method, boiled down:
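Rice alpha-glucosidase (4 nM final) with 400 uM 4-methylumbelliferyl-alpha-D-glucopyranoside in citrate buffer pH 5.0, 20 min at room temperature, stopped at pH 10; fluorescence 365/440 nm, compounds 0.7 nM–77 uM, AC50 from Hill fits.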

The target of assay [19] is DNA repair nuclease/redox regulator APEX1 (Homo sapiens) (UniProt P27695). The assay can be described thus: qHTS Validation Assay for Inhibitors of the Human Apurinic/apyrimidinic Endonuclease 1 (APE1) (AID 1705;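 further: TAMRA fluorescence gain over two minutes as APE1 cuts a quenched THF abasic duplex; on the % scale 0 is the no-effect control and ±100 the full control effect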). The procedure, abridged:
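Human APE1 was preincubated with compound for 15 min at room temperature, then 50 nM (final) THF-abasic double-stranded DNA substrate bearing 5'-TAMRA and 3'-BHQ-2 was added. Incision-driven fluorescence rise (ex 525/em 598 nm) was read kinetically.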

[20] abbreviates: measured here: cell count channel max response.
[21] abbreviates: measured here: lipid channel max response.

Sequence of Alpha-galactosidase A (Homo sapiens) (P06280 whole entry, looked up): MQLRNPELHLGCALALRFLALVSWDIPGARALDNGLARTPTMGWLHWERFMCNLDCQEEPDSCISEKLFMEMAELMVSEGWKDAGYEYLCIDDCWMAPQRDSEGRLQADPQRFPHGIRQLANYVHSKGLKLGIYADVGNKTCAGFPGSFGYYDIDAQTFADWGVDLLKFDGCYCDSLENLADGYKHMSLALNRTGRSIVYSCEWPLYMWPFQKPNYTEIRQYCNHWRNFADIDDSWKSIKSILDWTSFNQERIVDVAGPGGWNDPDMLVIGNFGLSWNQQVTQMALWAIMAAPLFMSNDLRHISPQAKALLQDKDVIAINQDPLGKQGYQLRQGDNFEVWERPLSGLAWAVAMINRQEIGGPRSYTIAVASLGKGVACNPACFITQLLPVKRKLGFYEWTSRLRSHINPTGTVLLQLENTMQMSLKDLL
Sequence of DNA repair nuclease/redox regulator APEX1 (Homo sapiens) (P27695 whole entry, looked up): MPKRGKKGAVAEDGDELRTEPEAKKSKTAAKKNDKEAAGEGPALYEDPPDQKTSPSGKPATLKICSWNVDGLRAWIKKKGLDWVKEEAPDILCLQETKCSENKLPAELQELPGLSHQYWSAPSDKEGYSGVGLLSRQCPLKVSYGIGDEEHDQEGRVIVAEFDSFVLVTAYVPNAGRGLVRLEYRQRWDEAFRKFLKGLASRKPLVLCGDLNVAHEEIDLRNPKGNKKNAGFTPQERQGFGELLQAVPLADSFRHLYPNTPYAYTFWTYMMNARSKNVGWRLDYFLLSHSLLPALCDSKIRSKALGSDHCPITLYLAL

With `NS(=O)(=O)c1cc2c(cc1Cl)NCNS2(=O)=O`, the result in assay [1], in assay [2], in [3], in [4], in [5] and in assay [6] was inactive. Further, the molecule was called inactive in assay [7], in assay [8], in assay [9], in assay [10], in [11] and in [12]. In addition, the result in assay [13] was inactive. Besides, the Potency result in assay [14], in [16] and in assay [17] was “inactive” each time. Besides, the activity change, negative = inhibition in [15] (at 25.7 µM (top of the series)) was 0.69% (inactive); in assay [15] (at 57.5 µM (top of the series)) it was 7.4% (inactive). The max response in assay [15] (setting [20]) is -3.42% and 12.6%; in assay [15] (setting [21]), -4.41% and 24.1%.
With `Nc1ccn([C@H]2CC[C@@H](CO)O2)c(=O)n1`, the outcome in [1], in assay [2], in assay [3], in [4], in [5] and in assay [6] was inactive. Besides, the call in [7], in assay [8], in [9], in assay [10], in assay [11] and in assay [12] was inactive. Moreover, the molecule was called inactive in assay [13] and in [18]. The Potency entry in assay [14], in assay [19], in assay [16] and in [17] was “inactive” each time. Further, the activity change, negative = inhibition in [15] (at 57.5 µM (top of the series)) is 0.404% (inactive) and -0.834% (inactive). Moreover, the max response in [15] (setting [20]) was -7.59% and -3.68%; in assay [15] (setting [21]) it was -4.32% and -4.82%.
For `Cc1cnc(C(=O)NCCc2ccc(S(=O)(=O)NC(=O)NC3CCCCC3)cc2)cn1`, the molecule was classed as inactive in [12] and in [18]. In addition, the activity change, negative = inhibition in assay [15] (at 25.7 µM (top of the series)) is 1.51% (inactive); in assay [15] (at 57.5 µM (top of the series)), 0.481% (inactive). For the same molecule, the max response was -0.601% and 30.7% in assay [15] (setting [20]); 0.0944% and 30.2% in assay [15] (setting [21]). In addition, the Potency result in assay [19] and in [17] was “inactive” in each case.
As for `CCC1(c2ccccc2)C(=O)NCNC1=O`, the outcome in assay [1], in assay [2], in assay [3], in [4], in assay [5] and in assay [6] was inactive. Also, the result in assay [7], in assay [8], in assay [9], in assay [10], in assay [11] and in assay [12] was inactive. Besides, in assay [13], the molecule was called inactive. Further, the Potency entry in assay [14], in assay [16] and in [17] was “inactive” in each case. Besides, the activity change, negative = inhibition in [15] (at 25.7 µM (top of the series)) was -1.4% (inactive); in [15] (at 57.5 µM (top of the series)), 0.988% (inactive) and 9.51% (inactive). The max response was 4.93% and -20.9% and 16.1% in assay [15] (setting [20]); 2.59% and -19% and 28.8% in assay [15] (setting [21]).
